Assay outcomes (PubChem BioAssay)
Compounds with a hit are over-represented: about 9.2% of the library has one in this group of screens.
FLuc modulator: inhibits or activates purified firefly luciferase, miR-21 counter-screen. purified FLuc, Km substrates, luminescence inhibition. AID 588342. P08659. Potency, µM (doses to about 57.5 µM), actives largely listed as inhibitors. 6.9% of 360,000 active; note: nearly all actives have a fitted effect of over 55% in size
Target sequence (P08659 whole entry, looked up): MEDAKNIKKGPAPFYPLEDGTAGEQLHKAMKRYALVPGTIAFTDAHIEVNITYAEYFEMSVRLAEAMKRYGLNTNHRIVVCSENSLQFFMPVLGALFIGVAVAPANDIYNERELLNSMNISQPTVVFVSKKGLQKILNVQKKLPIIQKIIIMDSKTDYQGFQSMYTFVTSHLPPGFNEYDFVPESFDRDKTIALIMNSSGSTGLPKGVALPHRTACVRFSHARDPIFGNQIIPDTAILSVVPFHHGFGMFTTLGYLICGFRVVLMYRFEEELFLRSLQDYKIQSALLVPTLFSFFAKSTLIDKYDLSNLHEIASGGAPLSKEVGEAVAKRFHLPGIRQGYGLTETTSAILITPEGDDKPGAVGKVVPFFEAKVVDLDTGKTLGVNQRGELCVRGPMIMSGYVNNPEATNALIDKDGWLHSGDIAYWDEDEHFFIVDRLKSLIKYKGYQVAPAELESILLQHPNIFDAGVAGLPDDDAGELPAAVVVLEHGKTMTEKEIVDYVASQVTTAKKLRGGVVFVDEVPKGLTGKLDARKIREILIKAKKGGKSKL
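Biochemical qHTS of compounds, final roughly 60 µM downward over six points, against 10 nM purified firefly luciferase using Km concentrations of substrates (10 uM D-luciferin, 10 uM ATP) in Tris acetate pH 7.5 buffer; luminescence output.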
Rab9 prom act: Rab9 promoter activation; Huh7 Rab9 promoter-luciferase reporter, luminescence, 24 h; Potency, µM (top dose mostly 9.22 µM), usual class: activators; 2.8% of 320,000 active; note: nearly all actives have a fitted effect of over 60% in size
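Luminescence read-out: Huh7 cells stably expressing Rab9-luciferase, treated 24 h with compound at 37 °C, then lysed with luciferase reagent for 10 min at ambient before reading.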
NPC1 prom act: NPC1 promoter activation; AID 485313; Huh7 NPC1 promoter luciferase reporter, 24 h; 2.4% of 320,000 active; Potency, µM (top dose mostly 9.22 µM), hits mostly activators; note: nearly all actives have a fitted effect of over 60% in size
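Quantitative HTS used a cell-based reporter: Huh7 cells stably bearing the NPC1 promoter upstream of luciferase were treated with compounds for 24 h, and promoter activation was read as luminescence.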
ELG1 repair inh: ELG1-dependent DNA repair inhibition. HEK293T ELG1-luciferase reporter, luminescence, 16 h; DNA damage induced by 5-fluorouridine. Potency, µM (series often up to 46.1 µM), hits mostly inhibitors. 2.3% of 330,000 active. AID 504467; note: nearly all actives have a fitted effect of over 55% in size
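5-Fluorouridine DNA damage + compound/DMSO, 2,000 cells/well, 16 h, 37 °C/5% CO2. ONE-Glo, 30 min RT, luminescence. Readout = decrease in reporter signal.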
SMN2 splice up: increases expression of the SMN2 splice variant; HEK293 SMN2-luciferase splicing reporter, luminescence, 30-36 h; Potency, µM (top dose mostly 46.1 µM), hits mostly activators; 2.8% of 210,000 active; AID 1458; note: nearly all actives have a fitted effect of over 55% in size
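HEK293 cells carry an SMN2 minigene-luciferase reporter in which exon 7 inclusion puts luciferase in frame. Cells were seeded at 2000 cells/well, attached for 10-12 hours, then exposed to compounds for 30-36 hours at 37C before ONE-Glo luminescence.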
ELG1 genotox: genotoxicity induction in ELG1-luciferase HEK293T cells | HEK293T ELG1-luciferase reporter, luminescence, 16 h | Potency, µM (series often up to 46 µM), actives largely listed as activators | 1.3% of 330,000 active | AID 504466; note: nearly all actives have a fitted effect of over 60% in size
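DMSO vehicle served as control against compound-treated ELG1-luciferase HEK293T cells; exposure lasted 16 hr at 37 °C and 5% CO2, followed by ONE-Glo luminescence detection after 30 min.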
Numbers stand for hits; 0 = inactive; ? = inconclusive; - = no result shown; [ ] = dose if it differs, or a comment. Calls come from the whole dose curve; as a rule, active = well fitted curve in the direction sought with a large enough effect; inconclusive = small, poorly fitted or top-dose-only effect, or another doubt; inactive = no such curve, though single readings can be large; an effect the other way counts as inactive or inconclusive.

SMILES	FLuc modulator	Rab9 prom act	NPC1 prom act	ELG1 repair inh	SMN2 splice up	ELG1 genotox
Cc1ccccc1C(=O)NNC(=O)c1ccc(F)cc1	0	0	0	?	0	0
Cc1csc2nc(CSc3ccc(Cl)cc3)cn12	5.36µM	2.51µM	2.51µM	?	5.01µM	?
CCOc1ccc(S(N)(=O)=O)cc1-c1nc2c(C(C)(C)C)nn(C)c2c(=O)[nH]1	0	0	0	0	-	0
Cc1ccc(S(=O)(=O)Nc2cccc(-c3ccc(N4CCCCC4)nn3)c2)s1	1.1µM	-	-	-	-	-
O=C(Nc1ccccc1F)C(=O)Nc1cccc2ccccc12	?	2.82µM	?	?	-	?
O=C(/C=C/c1cccc(Cl)c1)c1ccc([N+](=O)[O-])o1	0	0	0	7.3µM	-	0
COC(=O)c1ccc(N/N=C/c2cc([N+](=O)[O-])cc(OC)c2O)cc1	?	0	0	?	-	0
Cc1cccc(NC(=O)c2ccoc2C)n1	?	0	0	?	18µM	?
CCOC(=O)c1c(NC(=O)COc2ccc(OC)cc2)sc(C(=O)N(CC)CC)c1C	0	-	-	-	0	-
O=C(CC1SC(=Nc2ccc(OC(F)F)cc2)N(CCC2=CCCCC2)C1=O)Nc1ccccc1F (centres undefined)	0	0	0	?	0	0
CCN(C(=O)c1cnc(NC(C)C)cc1C(F)(F)F)c1ccc(Cl)cc1	0	0	0	18µM	-	0
COC(=O)c1sc(NC(=O)c2cc3c(s2)CCCC3)nc1C	2.4µM	0[1.84 µM]	0	?	4.5µM	1.2µM
CC(C)(C)c1ccc(-c2noc(CCC(N)=O)n2)cc1	6.01µM	0	0	?	0	0
CC(=O)Nc1nc2ccc(NC(=O)c3ccco3)cc2s1	?	?	0	?	0	?
O=C(CCCOc1ccc(Cl)cc1)Nc1cccc(C(=O)O)c1	16.9µM	0	0	?	-	0
Nc1c(C(=O)O)ccc2c1C(=O)c1ccccc1C2=O	19µM	0	0	0	0	0
COc1ccc(/C=C/C(=O)Nc2sc(C)c(C)c2C(=O)O)cc1	1.3µM	-	-	-	0	-
Cc1ccnc(NC(=O)C2CC(=O)N(Cc3ccccc3)C2)c1 (centres undefined)	6µM	0	0	?	-	3.3µM
Cc1cc2nc(-c3ccc[nH]c3=O)n(Cc3ccccc3F)c2cc1C	0	0	0	0	-	0
Cc1c(Cl)cccc1N=C1SCCN1C(=O)CN1C(=O)NC2(CCCC2)C1=O	0	0	0	0	-	0
O=C(Nc1ccc2oc(=O)ccc2c1)c1ccc(-c2cccc([N+](=O)[O-])c2)o1	0	0	0	?	-	0
CCOC(=O)N1CCC(N2C(=O)c3ccccc3C2Nc2ccc3c(C)cc(=O)oc3c2)CC1 (centres undefined)	0	0	0	?	0	0
COc1ccc(OC)c(NS(=O)(=O)c2ccc3c(c2)CCC(=O)N3)c1	0	0	0	0	0	0
Cc1ccc2cc(C#N)c(NCc3ccco3)nc2c1	0	0	0	0	0	0
O=C(CSc1nnc(-c2ccc3c(c2)OCO3)o1)Oc1ccccc1	0	-	-	-	-	-
SMILES	FLuc modulator	Rab9 prom act	NPC1 prom act	ELG1 repair inh	SMN2 splice up	ELG1 genotox
N#Cc1cnc2cc(-c3ccccc3)nn2c1N	?	?	?	?	-	0
O=C(NNc1nc2cc3c(cc2s1)OCO3)c1cccc(F)c1	17µM	0	0	?	0	0
CCN1C(=O)[C@H]2[C@@H](c3ccc(-c4ccc(OC)cc4)cc3)N[C@@](C)(C(=O)OC)[C@H]2C1=O	?	0	0	0	-	0
CCCCc1c(C)nc2c(OC)cccc2c1SCC(=O)O	0	0	0	?	-	0
O=C(Nc1ccc2sccc2c1)c1cccc(N2C(=O)CCC2=O)c1	8.5µM	4µM	?	?	0	18µM
CCOc1cc(/C=N/Nc2nc(-c3cccc(S(=O)(=O)N4CCCC4)c3)cs2)ccc1O	0	0	0	21µM	0	0
COc1ccc(-c2cn3cc(C(F)(F)F)cc(Cl)c3n2)cc1	3.01µM	2.24µM	?	?	2.82µM	5.8µM
CSc1ccc(CNC(=O)Cc2ccc(NC(=O)C3=C(C)OCCS3)cc2)cc1	1.3µM	?	0	?	-	13µM
O=C(Nc1nc(-c2cc(F)ccc2F)cs1)c1ccccn1	?	0	0	0	0	0
O=C(c1ccco1)N1CCCC(Nc2ccc3c(c2)OCCO3)C1 (centres undefined)	23.9µM	?	?	?	-	?
